Consider 20 molecules from PubChem BioAssay.

Assay [1] can be described thus: antimalarial activity against Dd2 strain (AID 2302;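 active means growth inhibition above 50% at the single 2 µM test dose, taken to imply half-maximal potency below 2 µM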;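 further: 0% = DMSO untreated growth and 100% = chloroquine plus artemisinin killed control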). The conditions noted are these: P. falciparum Dd2 in RBCs, LDH growth readout, 72 h; at 2 µM; stronger effect = higher value.
Assay [2] is described as follows: human hepatoma cell viability loss – ATP luminescence, cytotoxicity control for P. falciparum antimalarial project, primary screen (AID 2303;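 active means inhibition above 50%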;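 further: 0% = DMSO wells and 100% = digitonin-killed cells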). The conditions noted are these: HepG2 viability, 24-48 h, at 10 µM, stronger effect = higher value.
Assay [3] deals with L-lactate dehydrogenase (Plasmodium falciparum (isolate CDC / Honduras)) (UniProt Q27743). The assay is described as follows: PfLDH activity inhibition – cell lysate, 3D7 strain, counter-screen for P. falciparum growth inhibition project (AID 2304).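 Further: 0% = vehicle and 100% = reference inhibitor.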 To be noted: P. falciparum 3D7 crude extract, LDH APAD/NBT absorbance; at 2 µM; stronger effect = higher value. (The purpose of a counterscreen is to sort out artefacts and off-target activity.)

Assay [4] can be described thus: inhibition of 3D7 malaria parasite growth – strain 3D7 (AID 2306).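 Further: 0% = DMSO wells and 100% = chloroquine plus artemisinin control wells.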 To be noted: P. falciparum 3D7 erythrocytic growth, LDH absorbance, 72 h; at 2 µM; stronger effect = higher value.
Assay [5] deals with Calcium-dependent protein kinase 1 (Plasmodium falciparum (isolate 3D7)) (UniProt P62344). The assay is described as follows: PfCDPK1 kinase inhibitors, biochemical, TCAMS library (AID 1159585; cut-off not given, nearly all actives have IC50 up to about 0.98 µM;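 further: inhibitors leave more ATP so luminescence rises with inhibition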). To be noted: recombinant PfCDPK1, Kinase-Glo ATP depletion luminescence. Background: In Kinase-Glo more light means more ATP remaining.
Assay [6] has as its target Plasmodium falciparum protein kinase 6 (PK6, PF3D7_1337100) (UniProt Q8IDW1). Nature of the assay: PfPK6 kinase inhibitors, biochemical, TCAMS library (AID 1159586). The conditions noted are these: recombinant PfPK6, Kinase-Glo ATP depletion luminescence.
The target in assay [7] is Protein kinase 7 (PK7), Plasmodium falciparum 3D7 (PF3D7_0213400) (UniProt Q7YTF7). Nature of the assay: inhibition of Plasmodium PK7 catalytic activity – biochemical, TCAMS antimalarial set, Kinase-Glo luminescence (AID 1159587). The conditions noted are these: recombinant PfPK7, Kinase-Glo ATP depletion luminescence.
The target in assay [8] is Calcium-dependent protein kinase 4 (Plasmodium falciparum (isolate 3D7)) (UniProt Q8IBS5). The assay is described as follows: PfCDPK4 kinase inhibitors, biochemical, TCAMS library (AID 1159588; cut-off not given, nearly all actives have IC50 up to about 0.91 µM). To be noted: recombinant PfCDPK4, Kinase-Glo ATP depletion luminescence.

The inhibition is the relative decrease from the control value, in per cent.

Structures are written as SMILES. Values without a mark were called inactive. For some of these results: Potency and affinity values are given separately. Calls of active or inactive are those of the source. Unless noted, how the calls were made is not given here.

Chain of Protein kinase 7 (PK7), Plasmodium falciparum 3D7 (PF3D7_0213400) (Q7YTF7 1-343): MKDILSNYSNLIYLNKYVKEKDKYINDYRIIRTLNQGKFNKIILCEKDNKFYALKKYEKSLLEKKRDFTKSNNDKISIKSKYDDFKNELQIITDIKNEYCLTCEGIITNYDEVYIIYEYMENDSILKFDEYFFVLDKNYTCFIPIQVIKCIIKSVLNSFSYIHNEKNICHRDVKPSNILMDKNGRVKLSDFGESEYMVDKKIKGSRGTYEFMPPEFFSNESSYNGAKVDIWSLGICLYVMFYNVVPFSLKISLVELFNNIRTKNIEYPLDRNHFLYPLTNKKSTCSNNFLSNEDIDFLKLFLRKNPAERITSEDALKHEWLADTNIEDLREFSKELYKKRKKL
Chain of L-lactate dehydrogenase (Plasmodium falciparum (isolate CDC / Honduras)) (Q27743 whole entry, looked up): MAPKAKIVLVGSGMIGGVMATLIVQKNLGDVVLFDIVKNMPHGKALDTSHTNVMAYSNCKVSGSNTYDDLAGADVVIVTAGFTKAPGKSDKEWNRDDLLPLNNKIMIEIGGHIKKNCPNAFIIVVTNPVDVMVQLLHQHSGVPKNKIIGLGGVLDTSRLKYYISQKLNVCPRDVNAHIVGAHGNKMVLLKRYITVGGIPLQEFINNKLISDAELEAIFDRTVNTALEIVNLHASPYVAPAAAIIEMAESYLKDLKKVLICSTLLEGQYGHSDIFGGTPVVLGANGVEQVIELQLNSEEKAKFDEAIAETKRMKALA
Chain of Calcium-dependent protein kinase 4 (Plasmodium falciparum (isolate 3D7)) (Q8IBS5 whole entry, looked up): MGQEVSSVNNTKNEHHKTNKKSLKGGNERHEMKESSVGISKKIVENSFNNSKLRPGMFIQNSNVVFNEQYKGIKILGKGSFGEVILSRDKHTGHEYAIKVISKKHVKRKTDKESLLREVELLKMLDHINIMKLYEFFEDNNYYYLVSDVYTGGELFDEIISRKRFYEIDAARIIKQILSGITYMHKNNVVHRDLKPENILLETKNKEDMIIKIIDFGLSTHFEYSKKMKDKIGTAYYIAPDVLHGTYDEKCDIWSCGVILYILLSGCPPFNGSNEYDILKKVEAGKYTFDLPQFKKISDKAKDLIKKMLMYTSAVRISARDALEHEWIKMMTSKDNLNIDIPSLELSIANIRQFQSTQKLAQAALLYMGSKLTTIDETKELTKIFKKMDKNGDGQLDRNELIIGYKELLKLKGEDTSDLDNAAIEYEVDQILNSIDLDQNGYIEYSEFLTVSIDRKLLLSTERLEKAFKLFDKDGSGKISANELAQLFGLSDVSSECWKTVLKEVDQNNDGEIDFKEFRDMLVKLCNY
Chain of Plasmodium falciparum protein kinase 6 (PK6, PF3D7_1337100) (Q8IDW1 1-305): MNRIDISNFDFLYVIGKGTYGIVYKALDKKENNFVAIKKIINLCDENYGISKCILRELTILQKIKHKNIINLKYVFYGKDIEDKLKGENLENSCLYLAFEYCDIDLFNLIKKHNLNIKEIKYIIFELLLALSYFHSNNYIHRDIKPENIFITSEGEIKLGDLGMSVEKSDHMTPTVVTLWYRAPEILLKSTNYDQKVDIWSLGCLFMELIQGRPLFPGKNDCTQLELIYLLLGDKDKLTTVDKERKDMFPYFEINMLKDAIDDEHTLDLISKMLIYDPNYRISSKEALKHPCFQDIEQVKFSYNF
Chain of Calcium-dependent protein kinase 1 (Plasmodium falciparum (isolate 3D7)) (P62344 whole entry, looked up): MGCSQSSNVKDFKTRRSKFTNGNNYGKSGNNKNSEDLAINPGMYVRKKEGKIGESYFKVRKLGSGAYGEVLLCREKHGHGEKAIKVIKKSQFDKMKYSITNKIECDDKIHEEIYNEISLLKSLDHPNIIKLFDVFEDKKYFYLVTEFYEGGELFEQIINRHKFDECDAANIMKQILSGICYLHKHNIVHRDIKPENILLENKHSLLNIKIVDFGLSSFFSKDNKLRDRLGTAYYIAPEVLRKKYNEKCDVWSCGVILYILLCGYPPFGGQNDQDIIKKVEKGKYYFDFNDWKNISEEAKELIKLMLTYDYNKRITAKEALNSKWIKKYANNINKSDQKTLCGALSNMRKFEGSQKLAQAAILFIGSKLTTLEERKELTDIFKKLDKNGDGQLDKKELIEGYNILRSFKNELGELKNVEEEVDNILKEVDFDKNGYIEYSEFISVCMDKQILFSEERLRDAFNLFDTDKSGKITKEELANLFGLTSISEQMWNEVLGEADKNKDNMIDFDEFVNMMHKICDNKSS

Take `CCN(CC)CCN1C(=O)c2oc3ccc(Cl)cc3c(=O)c2C1c1ccc(SC)cc1` (stereo not given): the growth inhibition in assay [1] was 6%; in assay [4], 98% (active). The figures for the inhibition in assay [2] and in assay [3] were -5% and -6%, respectively. For the same molecule, the outcome in assay [5], in assay [6], in assay [7] and in assay [8] was inactive.

Turning to `CCOC(=O)C1=C(C)N=c2sc(=Cc3cc(Cl)ccc3O)c(=O)n2C1c1ccc2c(c1)OCO2` (stereo not given), the growth inhibition is 91% (active) in assay [1] and 96% (active) in assay [4]. For the same molecule, the inhibition in assay [2] was -2%; in assay [3], -1%. Also, the outcome in assay [5], in assay [6], in assay [7] and in assay [8] was inactive.

In the case of `NCCCN(Cc1ccc(Cl)c(Cl)c1)C(=O)Nc1ccc(Cl)c(Cl)c1`, the values for the growth inhibition in assay [1] and in assay [4] were 41% and 93% (active), respectively. For the same molecule, the results for the inhibition in assay [2] and in assay [3] were 100% (active) and -2%, respectively. Also, the outcome in assay [5], in assay [6], in assay [7] and in assay [8] was inactive.

Turning to `N#Cc1ccc2nc(-c3cc(-c4cccc(F)c4)cnc3N)[nH]c2c1`, the growth inhibition in assay [1] is 93% (active); in assay [4], 100% (active). Also, the figures for the inhibition in assay [2] and in assay [3] were 46% and 5%, respectively. Also, the outcome in assay [5], in assay [6], in assay [7] and in assay [8] was inactive.

As for `CCC1(CC)N=C(N)N=C(N)C1c1ccc(Cl)c(Cl)c1` (stereo not given), the growth inhibition in assay [1] was 20%; in assay [4] it was 98% (active). For the same molecule, the inhibition in assay [2] is -16%; in assay [3] it was 7%. The result in assay [5], in assay [6], in assay [7] and in assay [8] was inactive.

Turning to `O=C(Nc1ccc(Cl)cc1)c1ccc(CN2CCCN(Cc3cccc(Cl)c3)CC2)cc1`, the growth inhibition was 15% in assay [1] and 96% (active) in assay [4]. The inhibition in assay [2] is 53% (active); in assay [3] it was 1%. In addition, the result in assay [5], in assay [6], in assay [7] and in assay [8] was inactive.

As to `c1csc(-c2nc(N3CCCCC3)ncc2-c2ccsc2)n1`, the growth inhibition in assay [1] is 72% (active); in assay [4], 89% (active). Moreover, the inhibition is -5% in assay [2] and -3% in assay [3]. For the same molecule, the result in assay [5], in assay [6], in assay [7] and in assay [8] was inactive.

For the molecule `Cc1nc(-c2cccc(C(F)(F)F)c2)n2nc(Nc3ccc(OCCN4CCCC4)cc3)ncc12`, the growth inhibition was 29% in assay [1] and 99% (active) in assay [4]. The inhibition is 30% in assay [2] and -3% in assay [3]. Also, the outcome in assay [5], in assay [6], in assay [7] and in assay [8] was inactive.

With `COc1ccc(OCC(=O)Nc2cc(-c3nc4ccccc4[nH]3)ccc2Cl)cc1`, the results for the growth inhibition in assay [1] and in assay [4] were 33% and 94% (active), respectively. Moreover, the inhibition in assay [2] was 18%; in assay [3] it was -4%. The outcome in assay [5], in assay [6], in assay [7] and in assay [8] was inactive.

In the case of `O=C(N[C@H]1CCN(CCc2ccc(O[C@H]3CCNC3)c(F)c2)C1)c1ccc(Cl)c(Cl)c1`, the growth inhibition was 23% in assay [1] and 95% (active) in assay [4]. Also, the inhibition in assay [2] was 39%; in assay [3], 2%. Further, the result in assay [5], in assay [6], in assay [7] and in assay [8] was inactive.

With `COc1ccc(C=NNc2cc(C)nc3ccc(OC)cc23)c(OC)c1`, the growth inhibition is 95% (active) in assay [1] and 100% (active) in assay [4]. For the same molecule, the results for the inhibition in assay [2] and in assay [3] were 23% and -5%, respectively. Besides, the result in assay [5], in assay [6], in assay [7] and in assay [8] was inactive.

Turning to `COC(=O)c1cc(C(=O)CN(Cc2ccccc2)C(C)C)ccc1O`, the growth inhibition in assay [1] was -1%; in assay [4] it was 97% (active). Besides, the inhibition was 7% in assay [2] and -2% in assay [3]. Besides, the outcome in assay [5], in assay [6], in assay [7] and in assay [8] was inactive.

`COCCN(C(=O)Cc1cccs1)C(C(=O)NCc1ccc(OC)cc1)c1ccc(C(C)C)cc1` (stereo not given): the growth inhibition in assay [1] was 59% (active); in assay [4], 96% (active). Also, the inhibition in assay [2] is -13%; in assay [3], 4%. Also, the result in assay [5], in assay [6], in assay [7] and in assay [8] was inactive.

For the molecule `Cc1ccccc1C1CCN(C2CCC(NC(=O)c3ccc(-c4ccccn4)s3)CC2)CC1` (stereo not given), the growth inhibition in assay [1] is 17%; in assay [4], 87% (active). Further, the inhibition in assay [2] was 32%; in assay [3] it was -1%. Moreover, the result in assay [5], in assay [6], in assay [7] and in assay [8] was inactive.

In the case of `O=S(=O)(Nc1cccc(CCN2CCCCC2CCN2CCCC2)c1)c1ccc(Oc2ccccc2)cc1` (stereo not given), the growth inhibition is 1% in assay [1] and 94% (active) in assay [4]. The inhibition in assay [2] was 52% (active); in assay [3] it was -2%. In addition, the result in assay [5], in assay [6], in assay [7] and in assay [8] was inactive.

For the molecule `CC(=O)Nc1ccc(CN(Cc2ccc(C)cc2)Cc2cccc(Oc3ccccc3)c2)cc1`, the growth inhibition is 87% (active) in assay [1] and 84% (active) in assay [4]. Besides, the inhibition is 34% in assay [2] and 1% in assay [3]. The outcome in assay [5], in assay [6], in assay [7] and in assay [8] was inactive.

For the molecule `COc1ccc(NS(=O)(=O)c2ccccc2Br)cc1N1CCN(C)CC1`, the growth inhibition was 3% in assay [1] and 94% (active) in assay [4]. In addition, the inhibition in assay [2] was 2%; in assay [3], -3%. Further, the outcome in assay [5], in assay [6], in assay [7] and in assay [8] was inactive.

As to `COc1ccc(Nc2nc(N3CCCC3)c3ccccc3n2)cc1`, the values for the growth inhibition in assay [1] and in assay [4] were 98% (active) and 102% (active), respectively. In addition, the inhibition is 40% in assay [2] and 2% in assay [3]. The result in assay [5], in assay [6], in assay [7] and in assay [8] was inactive.

`COc1ccccc1C1CCN(C2CCC(NC(=O)/C=C/c3cc(F)cc(C(F)(F)F)c3)CC2)CC1` (stereo not given): the growth inhibition in assay [1] was 57% (active); in assay [4] it was 98% (active). In addition, the inhibition in assay [2] is 92% (active); in assay [3], -1%. For the same molecule, the result in assay [5], in assay [6], in assay [7] and in assay [8] was inactive.

Consider `CCCc1ccccc1OCC(O)CN(C1CCCC1)C1CCCC1` (stereo not given), for which the growth inhibition in assay [1] and in assay [4] was 97% (active) throughout. Also, the values for the inhibition in assay [2] and in assay [3] were 49% and -7%, respectively. The outcome in assay [5], in assay [6], in assay [7] and in assay [8] was inactive.
